Bioassay records from PubChem.
DT40 TDP1 no CPT: qHTS for Inhibitors of human tyrosyl-DNA phosphodiesterase 1 (TDP1): qHTS in cells in absence of CPT. DT40 Tdp1-/- hTDP1 cells, no CPT, ATP luminescence, 48 h. Potency, µM (highest dose often 46.2 µM), inactives show top-dose activity change, negative = growth inhibition, actives largely listed as inhibitors. 420,000 tested, 15% active; also: nearly all actives have a fitted effect of over 55% in size
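Luminescent ATP content (CellTiter-Glo) served as the growth readout. Knockout chicken DT40 cells expressing human TDP1 were exposed to compounds without camptothecin for a minimum 48 hr at 37 °C.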
HT1080 IDH1KD tx: toxicity to HT-1080 IDH1 knockdown cells (counter line); Potency, µM (series often up to 46.1 µM), without a hit: top-dose activity, negative = toxicity, usual class: cytotoxic; 360,000 tested, 2% active; HT-1080 IDH1 knockdown viability, ATP luminescence, 48 h;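 also: 0% = DMSO wells and -100% = cell-free medium wells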
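Assay cells: HT-1080 with IDH1 knockdown, 750 per well, RPMI/5% FBS. Exposure: 48 h at 37 °C following 2 h pre-incubation. Read: CellTiter-Glo luminescence; fitted concentration-response, curve class assigned.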
KB-3-1 tox: kills parental KB-3-1 adenocarcinoma cells; KB-3-1 viability, CellTiter-Glo ATP luminescence, 72 h; Potency, µM (titrated, usually from 46.1 µM), actives largely listed as cytotoxic; 400,000 tested, 1.4% active; AID 1347075; also: nearly all actives have a fitted effect of over 60% in size
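Viability of parental KB-3-1 cells, measured by CellTiter-Glo luminescence, followed a 72 h incubation at 37 °C with pinned compounds in phenol-red-free DMEM containing 10% FBS.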
TDP1 cell CPT: growth inhibition of DT40 Tdp1-/-;hTDP1 cells with camptothecin (screen for TDP1 inhibitors); AID 686979; chicken DT40 Tdp1-/-;hTDP1 cells + 20 nM CPT, ATP luminescence, 48 h; Potency, µM (top dose mostly 46.2 µM), without a hit: top-dose activity change, negative = growth inhibition, most hits filed as inhibitors; 420,000 tested, 12% active; also: nearly all actives have a fitted effect of over 55% in size
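Cell growth measured by CellTiter-Glo luminescence after a minimum 48 h, 37 C compound exposure with 20 nM CPT in Tdp1-knockout DT40 cells stably expressing hTDP1, seeded 400/well; qHTS titration format.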
HT1080NT lethal: kills 2HG-producing HT-1080-NT fibrosarcoma cells | HT-1080-NT fibrosarcoma viability, CellTiter-Glo ATP luminescence, 48 h | Potency, µM (doses to about 46.1 µM), without a hit: at the highest dose activity, negative = less viability, hits mostly cytotoxic | 360,000 tested, 1.6% active | AID 686970;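 also: NT is the 2HG producing partner of a matched IDH1 knockdown line; 0% = DMSO-treated cells and -100% = media-only wells without cells; nearly all actives have a fitted effect of over 55% in size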
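Fibrosarcoma NT cells, 750 per well in 5% FBS RPMI, were exposed to compound for 48 hours. Viability: CellTiter-Glo luminescence.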
KB-V1 cytotox: KB-V1 MDR subline cytotoxicity; 400,000 tested, 3.4% active; AID 1347076; KB-V1 MDR cells viability, CellTiter-Glo, 72 h; Potency, µM (top dose mostly 46.1 µM), most hits filed as cytotoxic; also: nearly all actives have a fitted effect of over 60% in size
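In this primary screen, KB-V1 cells overexpressing P-gp are incubated with library compounds (lowest to highest concentration) for 72 h at 37 degrees C before a luminescent ATP viability read.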
The depositor's hits bear a star; i = inactive; u = inconclusive; x = not tested or not shown; [ ] = dose if it differs, or a comment. Compounds with a hit are over-represented: about 19% of the library has one in this group of screens. Calls follow the shape of the dose curve; as a rule, active = well fitted curve in the direction sought with a large enough effect; inconclusive = small, poorly fitted or top-dose-only effect, or another doubt; inactive = no such curve, though single readings can be large; an effect the other way counts as inactive or inconclusive. Unless noted, % is scaled to controls: 0 for no effect and ±100 for the full control effect; potency is read from the fitted curve at half-maximal effect.

SMILES	DT40 TDP1 no CPT	HT1080 IDH1KD tx	KB-3-1 tox	TDP1 cell CPT	HT1080NT lethal	KB-V1 cytotox
C#CCOS(=O)OC1CCCCC1Oc1ccc(C(C)(C)C)cc1 (stereo unspecified)	-23.7%	x	x	-25.8%	x	x
CNCCCN1c2ccccc2CCc2ccccc21	25.9µM*	u	i	u	u	u
O=C(Nc1ccc(N2CCOCC2)cc1)C1CCN(S(=O)(=O)c2cccc(C(F)(F)F)c2)CC1	u	-7.0%	i	u	-1.9%	u
COc1ccc(C2/C=C\CN(C(=O)Oc3ccccc3)CC(=O)N2Cc2ccc(F)cc2)cc1 (stereo unspecified)	u	-0.9%	i	20.6µM*	-3.2%	i
C[C@]12CC[C@@H](O)CC1=CCC1C2CC[C@@]2(C)C1CC[C@@H]2O (stereo partly specified)	-1.2%	8.8%	i	-7.7%	-1.2%	i
Cc1nn(C)cc1/C=C1/CC2C3CC=C4CC(O)CCC4(C)C3CCC2(C)C1=O (stereo unspecified)	u	-0.5%	i	1.0%	-8.8%	18.4µM*
Cc1ccc(Cl)cc1N1CCN(C(=O)C2CCN(S(=O)(=O)c3ccc4c(c3)oc(=O)n4C)CC2)CC1	0.731µM*	x	i	1.16µM*	x	i
CC1(c2ccccc2)CC(C)(C)N2C(=O)C3(C(C#N)=C(N)Oc4cc(O)ccc43)c3cccc1c32 (stereo unspecified)	u	u	i	u	u	20.6µM*
CC12CCC3C(CC=C4CC(O)CCC43C)C1C/C(=C\c1ccccc1F)C2=O (stereo unspecified)	23.1µM*	u	i	u	u	i
CCCC(C)C1(CC)C(=O)NC(=Nc2ccccc2)NC1=O (stereo unspecified)	-22.1%	-5.8%	u	2.4%	-9.2%	u
CCOC(=O)CNC(=O)N1Cc2cc(-c3ccc(OC)cc3)ccc2-n2nncc2C1	-20.8%	3.4%	i	-17.7%	3.1%	i
CN1CCN(c2csc3ccc(F)cc3c2=O)CC1	-3.1%	x	i	4.8%	x	i
CSc1ccc(/C=C/c2nc3ccccc3c(=O)n2-c2cccc(Cl)c2C)cc1	u	x	i	u	x	i
COc1cccc(-c2nc3cc4c(cc3cc2CN(C(=O)c2cccs2)C2CC2)CCC4)c1OC	16.4µM*	x	x	u	x	x
O=C1NC2NC(=O)N([N+](=O)[O-])C2N1 (stereo unspecified)	4.7%	7.0%	i	20.0%	6.1%	i
COc1ccc(NC(=S)NC(NC(=O)CF)C(Cl)(Cl)Cl)c([N+](=O)[O-])c1 (stereo unspecified)	-40.7%	-1.0%	i	5.3%	1.4%	i
Nc1c(C(=O)NCc2ccco2)c2nc3ccccc3nc2n1Cc1ccc(F)cc1	u	u	i	14.6µM*	16.4µM*	i
O=C1NC(=O)[C@]2(Cc3ccccc3N3CCN(c4ccccc4)CC32)C(=O)N1Cc1ccccc1 (stereo partly specified)	23.1µM*	-1.6%	i	20.6µM*	-1.6%	i
Cc1ccc(-c2nc3ccccc3c(=O)n2-c2cccc(O)c2)cc1	8.2µM*	-0.3%	i	2.31µM*	-4.2%	i
CN(C)c1ccc(C=Cc2ccnc3c(O)cccc23)cc1	13µM*	5.3%	i	u	u	u
NC(=O)CS(=O)C(c1ccccc1)c1ccccc1 (stereo unspecified)	-6.9%	x	x	6.5%	x	x
O=C(CNC(=O)c1ccccc1Cl)Nc1ccc(Br)cc1C(=O)c1ccccc1	18.4µM*	-19.6%	i	18.4µM*	-17.2%	u
CC(=O)NCCc1c[nH]c2ccccc12	u	7.5%	i	-0.5%	-0.3%	i
CN1C(C(=O)NCc2cccc(C(F)(F)F)c2)CC2Cn3c(nc4cc5ccccc5cc43)C21 (stereo unspecified)	18.4µM*	-2.9%	i	u	-2.8%	i
CCN(CC(=O)Nc1ccc(C#N)c(Cl)c1)CC(=O)NC(C)(C)C	23.1µM*	u	i	u	u	u
SMILES	DT40 TDP1 no CPT	HT1080 IDH1KD tx	KB-3-1 tox	TDP1 cell CPT	HT1080NT lethal	KB-V1 cytotox
Cc1ccc(C)c(NP(=O)(Oc2ccccc2)Oc2ccccc2)c1	16.4µM*	u	u	u	u	i
C[C@]12CCC(=O)C=C1CC[C@@H]1C2CC[C@]2(C)C(=O)CCC12 (stereo partly specified)	-15.7%	7.8%	i	-10.3%	4.7%	i
CCC(Oc1ccc(Cl)cc1)C(=O)OC1CC2CCC(C1)N2C (stereo unspecified)	10.3µM*	x	x	13µM*	x	x
CCCCn1c(=O)c(C(=O)Nc2ccccc2C)c(O)c2ccccc21	9.2µM*	5.9%	i	8.2µM*	0.9%	i
COc1ccccc1OCCCn1cc(C=O)c2ccccc21	20.6µM*	-10.5%	i	u	-15.1%	i
O=C1/C(=C/c2ccc(N(CCCl)CCCl)cc2)Cc2ccccc21	7.94µM*	x	i	4.47µM*	x	i
COc1ccc(-c2nn(-c3ccccc3)cc2C(=O)N2c3ccc(C)cc3C3CN(C)CCC32)cc1 (stereo unspecified)	25.9µM*	23.1µM*	i	u	x	i
C=C(COC(C)=O)CC1CC(O)[C@]2(C)OC3CC4OC5C[C@]6(C)O[C@]7(C)CCC8OC9C[C@]%10(C)OC%11C(C)=CC(=O)OC%11CC%10OC9C[C@@H](C)C8OC7CC6O[C@]5(C)C/C=C\C4OC3CC2O1 (stereo partly specified)	u	-15.4%	i	23.1µM*	-26.9%	u
CN1C(=O)NC(=O)[C@]2(Cc3ccccc3N3CCN(c4ccccc4)CC32)C1=O (stereo partly specified)	u	0.3%	i	u	0.7%	i
CN1C[C@H](C(=O)N[C@@]2(C)O[C@@]3(O)C4CCCN4C(=O)C(Cc4ccccc4)N3C2=O)C[C@H]2c3cccc4[nH]cc(c34)C[C@H]21 (stereo partly specified)	-15.3%	x	x	12.3%	x	x
Cc1cccc(N2CCN(C(=O)CCNS(=O)(=O)c3ccc4c(c3)oc(=O)n4C)CC2)c1C	16.4µM*	-0.3%	u	u	-26.6%	u
